# PubChem BioAssay
# Calls of active or inactive are those of the source.
# Legend:
# [1] = test system: Plasmodium falciparum Sir2 (PF13_0152, Sir2A); test: pfSir2 binders on small-molecule microarrays, primary screen, biochemical, small-molecule microarray, 635 nm fluorescence (AID 1098); conditions: small-molecule microarray binding, fluorescence 635 nm; higher = more signal;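 further: score merges spot fluorescence intensity with its signal-to-noise ratio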
# [2] = small-molecule microarray binders of probe aDKK1, primary screen, biochemical, biotinylated probe, 635/667 nm fluorescence (AID 1099); conditions: higher = more signal;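 further: score merges 667nm spot fluorescence with signal to noise across triplicate slides; reference of the scale not given here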
# [3] = small-molecule microarray binders of probe aCHRDL2, primary screen, biochemical, biotinylated probe, 635/667 nm fluorescence (AID 1100); conditions: higher = more signal
# [4] = splicing luciferase reporter signal modulators, primary screen, spliceosome inhibition project, cell-based, HEK293, splice +/- reporter (AID 1101); conditions: luminescence, 24 h, higher = more signal, called active from +8 up or from −8 down;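 further: HEK293 cells carrying a splicing-competent luciferase reporter gene; test concentration not given here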
# [5] = target: Fibroblast growth factor 10 (Homo sapiens) (UniProt O15520); test: FGF10 binders on small-molecule microarrays, primary screen, biochemical, small-molecule microarray, 635 nm fluorescence (AID 1102); conditions: FGF10 binding, fluorescence 635 nm, higher = more signal
# [6] = test system: glycogen synthase kinase-3 (GSK3A per assay name; protocol says GSK3B); test: GSK3 binders on small-molecule microarrays, primary screen, biochemical, small-molecule microarray, 635 nm fluorescence, GSK3A (AID 1103); conditions: small-molecule microarray binding, fluorescence 635 nm; higher = more signal; further: the record names both GSK3A and GSK3B
# [7] = target: Epidermal growth factor receptor (Homo sapiens) (UniProt P00533); test: EGFR binders on small-molecule microarrays, primary screen, biochemical, small-molecule microarray, 635 nm fluorescence (AID 1104); conditions: EGFR binding, higher = more signal;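 further: score merges 667 nm emission intensity with spot signal to noise over triplicate slides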
# [8] = target: Follistatin-related protein 3 (Homo sapiens) (UniProt O95633); test: FSTL3 binders on small-molecule microarrays, primary screen, biochemical, small-molecule microarray, 635 nm fluorescence (AID 1105); conditions: FSTL3 binding, higher = more signal;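 further: score merges emission near 667 nm and signal to noise per printed spot across three slides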
# [9] = target: Dickkopf-related protein 1 (Homo sapiens) (UniProt O94907); test: DKK1 binders on small-molecule microarrays, primary screen, biochemical, small-molecule microarray, 635 nm fluorescence scan (AID 1106); conditions: DKK1 binding, higher = more signal;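 further: score merges emission near 667 nm with signal to noise over three replicate slides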
# [10] = test system: Inhibin beta A chain (activin A); test: INHBA (activin A) binders on microarrays, primary screen, biochemical, small-molecule microarray, 635 nm fluorescence scan (AID 1107); conditions: small-molecule microarray binding, higher = more signal;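 further: mouse activin A protein probed at 4.33 µg/mL on printed slides; score merges bound-protein fluorescence near 667 nm with spot signal-to-noise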
# Epidermal growth factor receptor (Homo sapiens), sequence (P00533 whole entry, looked up): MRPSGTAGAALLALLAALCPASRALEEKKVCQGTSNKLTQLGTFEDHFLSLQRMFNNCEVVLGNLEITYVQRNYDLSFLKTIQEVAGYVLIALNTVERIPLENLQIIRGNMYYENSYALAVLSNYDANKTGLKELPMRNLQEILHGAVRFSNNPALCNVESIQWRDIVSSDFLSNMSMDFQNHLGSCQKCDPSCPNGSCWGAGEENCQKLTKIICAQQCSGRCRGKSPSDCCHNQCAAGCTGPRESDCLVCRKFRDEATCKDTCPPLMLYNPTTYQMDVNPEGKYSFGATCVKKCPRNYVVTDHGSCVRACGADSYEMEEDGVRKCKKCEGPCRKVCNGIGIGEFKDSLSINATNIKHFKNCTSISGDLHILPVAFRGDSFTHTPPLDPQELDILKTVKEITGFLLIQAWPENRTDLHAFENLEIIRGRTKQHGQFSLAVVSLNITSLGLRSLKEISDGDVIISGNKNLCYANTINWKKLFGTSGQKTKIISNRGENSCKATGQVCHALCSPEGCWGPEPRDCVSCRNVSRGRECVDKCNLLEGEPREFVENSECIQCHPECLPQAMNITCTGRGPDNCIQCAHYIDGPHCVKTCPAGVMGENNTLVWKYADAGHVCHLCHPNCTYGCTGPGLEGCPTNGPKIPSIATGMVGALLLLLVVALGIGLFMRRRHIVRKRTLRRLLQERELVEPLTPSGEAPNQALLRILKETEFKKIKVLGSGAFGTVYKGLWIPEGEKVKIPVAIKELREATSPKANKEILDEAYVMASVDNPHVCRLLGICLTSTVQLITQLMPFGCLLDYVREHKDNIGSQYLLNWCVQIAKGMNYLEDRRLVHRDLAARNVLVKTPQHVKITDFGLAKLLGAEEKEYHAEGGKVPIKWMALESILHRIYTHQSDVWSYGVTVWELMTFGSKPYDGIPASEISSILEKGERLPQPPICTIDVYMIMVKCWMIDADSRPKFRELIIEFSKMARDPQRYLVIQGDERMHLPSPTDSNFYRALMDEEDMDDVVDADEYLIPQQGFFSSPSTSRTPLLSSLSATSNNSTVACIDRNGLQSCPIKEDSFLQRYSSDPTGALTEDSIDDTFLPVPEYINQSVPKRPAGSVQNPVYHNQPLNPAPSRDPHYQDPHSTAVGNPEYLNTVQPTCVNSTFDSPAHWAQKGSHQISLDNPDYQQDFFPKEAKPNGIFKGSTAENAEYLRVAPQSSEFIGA
# Dickkopf-related protein 1 (Homo sapiens), sequence (O94907 whole entry, looked up): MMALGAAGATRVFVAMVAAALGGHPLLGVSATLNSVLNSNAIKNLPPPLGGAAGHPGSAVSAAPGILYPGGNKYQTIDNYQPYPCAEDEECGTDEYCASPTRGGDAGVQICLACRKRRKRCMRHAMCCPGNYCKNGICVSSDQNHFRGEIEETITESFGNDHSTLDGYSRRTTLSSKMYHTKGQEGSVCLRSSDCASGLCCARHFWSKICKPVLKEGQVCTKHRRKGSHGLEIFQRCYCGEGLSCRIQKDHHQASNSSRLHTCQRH
# Fibroblast growth factor 10 (Homo sapiens), sequence (O15520 whole entry, looked up): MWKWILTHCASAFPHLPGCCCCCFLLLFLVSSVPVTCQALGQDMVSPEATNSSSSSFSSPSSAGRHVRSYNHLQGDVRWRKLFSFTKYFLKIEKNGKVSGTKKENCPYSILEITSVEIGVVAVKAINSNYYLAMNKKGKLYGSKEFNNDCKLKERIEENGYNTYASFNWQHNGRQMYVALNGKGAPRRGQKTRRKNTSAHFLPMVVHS
# Follistatin-related protein 3 (Homo sapiens), sequence (O95633 whole entry, looked up): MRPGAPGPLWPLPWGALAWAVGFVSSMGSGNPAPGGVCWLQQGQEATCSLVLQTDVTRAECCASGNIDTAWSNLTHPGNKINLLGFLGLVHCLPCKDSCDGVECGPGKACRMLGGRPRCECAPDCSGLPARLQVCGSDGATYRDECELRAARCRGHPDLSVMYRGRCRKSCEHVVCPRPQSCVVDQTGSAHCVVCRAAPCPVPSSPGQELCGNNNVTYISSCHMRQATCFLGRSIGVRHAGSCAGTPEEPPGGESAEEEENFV
SMILES,composite z-score [1],composite z-score [2],composite z-score [3],z-score [4],composite z-score [5],composite z-score [6],composite z-score [7],composite z-score [8],composite z-score [9],composite z-score [10]
COc1ccc([Si](C)(C)[C@H]2[C@H](CCO)O[C@@]3(C(=O)N(Cc4ccccc4)c4ccc(NC(=O)[C@H](C)O)cc43)[C@@H]2C)cc1,1.18,0.305,0.29,-2.35 (inactive),0.139,0.0488,-0.0574,-0.0813,-0.119,0.209
[N-]=[N+]=Nc1ccccc1C[C@]1(C(N)=O)COC(c2ccc(OCCCO)cc2)=N1,0.219,1.07,1.04,-0.32 (inactive),-0.128,-0.51,-0.969,-1.16,-1.18,1.13
COC(=O)C[C@H]1O[C@]2(C(=O)N(C)c3ccccc32)[C@@H](C)[C@@H]1[Si](C)(C)c1ccccc1,-0.0153,-0.0571,-0.261,-1.25 (inactive),0.988,0.96,0.753,0.837,1.11,-0.399
NCCCCCCNC(=O)[C@@H]1C[C@@H]2C(=O)NCC(=O)N2[C@@H]1c1cccc(OCCO)c1,1.6,0.45,0.0888,-0.734 (inactive),1.37,1.3,0.702,0.98,1.32,1.12
COc1c(C)cc(-c2cc3c(c(CCc4ccccc4)n2)[Si](C(C)C)(C(C)C)O[C@H]3c2ccccc2)cc1C,0.994,-0.137,-0.169,-1.48 (inactive),-0.168,-0.914,-0.275,-0.257,-0.204,-0.0185
O=C(c1ccccc1)N1Cc2ccccc2C[C@@]2(N=C(c3ccc(OCCCO)cc3)O[C@H]2c2ccccc2)C1=O,1.26,-0.114,-0.0152,-0.847 (inactive),1.38,1.3,0.699,0.963,0.777,-0.395
COCCOC(=O)N1C(=O)[C@@]2(c3cc(C#CCNC(N)=O)ccc31)[C@H](C(=O)N1CCN(c3ncccn3)CC1)[C@H]1C(=O)O[C@H](c3ccccc3)[C@H](c3ccccc3)N1[C@@H]2c1ccc(O)cc1,0.505,-0.326,-0.47,-0.428 (inactive),-0.735,-0.438,-1.14,-0.997,-1.92,-0.853
C[C@H]1C2[C@H](Cc3ccccc3)NC(=O)[C@]23C(=O)N[C@@H](Cc2ccccc2)C(=O)N2CCC[C@H]2C(=O)NC/C=C/CC/C=C/C3[C@@H]2O[C@]12C (stereo not given in full),1.26,-0.297,-0.684,0.437 (inactive),1.38,0.769,-0.0947,0.895,0.272,0.87
C=CCOC(=O)[C@H]1[C@@H]2C(=O)O[C@@H](c3ccccc3)[C@@H](c3ccccc3)N2[C@@H](c2ccc(OCCOC(=O)[C@H]3C[C@H]4C(=O)NCC(=O)N4[C@H]3c3ccc(O)cc3)cc2)[C@]12C(=O)Nc1ccccc12,1.33,0.101,0.116,0.417 (inactive),1.28,1.3,0.756,1.23,0.974,0.511
CC(C)c1ccc(NN2C(C(O)c3ccccc3)C=CC3C(=O)N(c4ccccc4)C(=O)C32)cc1 (stereo not given),1.26,1.25,0.98,-0.648 (inactive),0.715,0.522,-0.144,0.634,-0.624,0.546
C[C@]1(C(=O)O)c2ccccc2C(=O)N(Cc2cc(C(F)(F)F)cc(C(F)(F)F)c2)[C@H]1c1ccc(CO)cc1,-0.822,0.324,0.55,0.487 (inactive),-0.04,-0.25,-0.641,0.142,0.123,0.41
O=C(NC1CC1)[C@@H]1c2ccccc2C(=O)N(C2CCCCC2)[C@H]1c1ccc(CO)cc1,0.891,1.84,0.989,-0.496 (inactive),0.055,0.286,0.0989,0.208,0.139,-0.24
CC[C@@H](O[Si](C#C[Si](C(C)C)(C(C)C)C(C)C)(C(C)C)C(C)C)c1cn([C@H](C)c2ccccc2)nn1,0.43,0.0317,-0.328,0.242 (inactive),0.403,0.136,0.533,0.658,0.432,-0.142
CN1C(=O)C2CC=C(C3=CCO[C@@H]3[C@H]3CCCN3S(=O)(=O)c3ccccc3[N+](=O)[O-])CC2C1=O (stereo not given in full),1.11,-0.22,-0.193,0.129 (inactive),0.447,-0.12,-0.141,-0.59,-0.261,0.666
O=C/C=C/c1ccc(-c2ccccc2)cc1,-0.821,-0.241,0.149,-1.04 (inactive),0.141,-0.1,0.005,0.0445,-0.14,1.1
O=C1C2C=CC(C(O)C3CC=CCC3)N(Nc3ccc([N+](=O)[O-])cc3)C2C(=O)N1c1ccccc1 (stereo not given),0.811,1.47,1.03,0.809 (inactive),1,1.1,0.619,1.44,0.386,1.2

SMILES,composite z-score [1],composite z-score [2],composite z-score [3],z-score [4],composite z-score [5],composite z-score [6],composite z-score [7],composite z-score [8],composite z-score [9],composite z-score [10]
COc1ccc([Si](C)(C)[C@H]2[C@H](CC(=O)N3CCC[C@H]3CO)O[C@@]3(C(=O)N(C)c4ccccc43)[C@@H]2C)cc1,0.364,0.214,-0.159,0.361 (inactive),0.105,-0.102,0.335,0.705,0.588,1.48
C=C[C@@H](CO)NS(=O)(=O)c1ccc(Br)cc1,-1.62,-0.267,-0.0866,-0.774 (inactive),-0.398,-0.986,-0.288,-0.459,-0.0213,0.733
C=CCNC(=O)[C@H]1[C@@H]2C(=O)O[C@@H](c3ccccc3)[C@@H](c3ccccc3)N2[C@@H](c2ccc(O)cc2)[C@]12C(=O)Nc1ccc(C#CCC(C(=O)OC)C(=O)OC)cc12,-0.147,0.199,0.599,-0.0204 (inactive),0.727,1.04,-0.195,0.339,0.415,1.08
C=CCOC(=O)[C@@H]1[C@H]2C(=O)O[C@H](c3ccccc3)[C@H](c3ccccc3)N2[C@H](c2ccc(OCCOC(=O)[C@H]3C[C@H]4C(=O)N[C@@H](CCCCN(C)C)C(=O)N4[C@H]3c3cccc(OCCO)c3)cc2)[C@@]12C(=O)Nc1ccccc12,0.938,0.342,0.707,0.0554 (inactive),-0.515,0.602,-0.632,-0.335,-0.679,0.0981
COC(=O)c1ccc(OC)c(/C=C\CC(OC(=O)c2ccncc2)c2ccccc2)c1 (stereo not given),-0.475,-0.367,-0.43,-2.07 (inactive),0.377,0.058,1.09,0.891,0.631,1.61
CC(C)(C)OC(=O)CC[C@@]1(C(N)=O)N=C(c2ccc(OCCCO)cc2)O[C@@H]1c1ccccc1CN=[N+]=[N-],0.469,1.42,1.08,-0.169 (inactive),1.48,1.1,0.0813,0.211,-0.105,0.854
CS(=O)(=O)CCOC(=O)C1=CC(CCCO)=CC(C2CC2)N(Cc2sc3ccccc3c2Cl)C=C1C(=O)OCCS(C)(=O)=O (stereo not given),1.38,0.33,0.669,0.385 (inactive),0.705,0.838,-0.0062,0.856,0.018,1.36
C=CC[C@H](O)c1ccc(O)c(F)c1,0.399,-0.727,0.328,-0.339 (inactive),-0.809,-1.13,-1.23,-0.418,-1.97,-2.89
CCCCCN1CC=CC23O[C@@H]4/C=C\CCCOC(=O)C4[C@H]2C(=O)N(CCCCCO)[C@@H]3C1=O (stereo not given in full),0.447,-0.267,0.337,-0.831 (inactive),-0.566,-0.364,-0.779,-0.521,-0.833,0.468
O=C1c2ccccc2[C@@]2(Cc3ccccc3N(CC(F)(F)F)C2=O)[C@H](c2ccc(CO)cc2)N1Cc1ccccc1,-0.33,-0.449,-0.419,-0.719 (inactive),-0.0636,0.387,-0.171,0.766,0.309,1.32
C=CCC(OC(C)=O)[C@@H]1[C@@H](N(Cc2ccc(-c3ccccc3)cc2)C(=O)Cc2ccc(OC)cc2)c2cc(OCCCO)ccc2N1C(=O)Cc1ccc(OC)cc1 (stereo not given in full),-0.214,0.642,0.327,-0.581 (inactive),0.0842,-0.0794,-0.0897,-0.147,-0.191,1.59
COc1ccc([Si](C)(C)[C@H]2[C@H](CC(=O)N(CCO)Cc3ccccc3)O[C@@]3(C(=O)N(Cc4ccc(N5C(=O)c6cccc7cccc5c67)cc4)c4ccccc43)[C@@H]2C)cc1,0.899,0.0486,0.0598,-1.1 (inactive),0.994,-0.461,0.303,0.614,0.541,0.803
C=C1C(=O)C=C2CN(C(=O)c3ccccc3)[C@@](Cc3ccc(F)cc3)(C(=O)OC)[C@@H]12,0.641,1.16,1.21,-0.756 (inactive),0.941,1.2,-0.0735,1.06,-0.519,1.05
Cc1ccc(S[C@]2(C(=O)NCCN3CCOCC3)CC(=O)N(C(C)C)[C@@H]2c2ccc(CO)cc2I)cc1,1.89,0.713,1.24,-1.48 (inactive),-0.477,-0.465,-1.19,-0.55,-0.908,0.968
COC(=O)[C@@]1(Cc2ccc(OC)cc2)[C@H]2c3cc(C(=O)N(C)C)n(Cc4c(CO)[nH]cc(C)c4=O)c3C[C@H]2CN1C(=O)c1ccccc1,0.258,0.899,0.731,0.323 (inactive),-0.17,0.664,0.0854,0.128,-0.14,0.779
[N-]=[N+]=NCc1ccccc1C[C@@]1(C(N)=O)N=C(c2ccc(OCCCO)cc2)O[C@@H]1c1ccccc1N=[N+]=[N-],1.51,0.747,1.13,-0.397 (inactive),0.839,1.19,-0.547,-0.239,-0.38,-0.217
